# Assay outcomes deposited in PubChem by several laboratories.
# Most compounds without a hit are left out; they make up all but 28% or so of the library.
# PLK1 kinase inh: PLK1 (human) kinase inhibition; P53350; AID 619; inhibition, % at 10 µM; actives 0.53% (n = 97,000); recombinant PLK1 kinase, TR-FRET peptide phosphorylation;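 active = inhibition of 50% or more in the single-concentration screen; inactive = inhibition below 50%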
# CYP2C19 inh: human CYP2C19 inhibition; CYP2C19 Supersomes, luciferin-H EGE luminescence, 30 min; inhibition, % at 5 µM; actives 21% (n = 96,000); AID 778;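 active = CYP2C19 inhibition above a set limit at 5 µM in the primary screen, cut at about 50% in these data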
# Plk1 PBD FP: Plk1 (human) PBD binding inhibition | Plk1 PBD phosphopeptide binding, fluorescence polarization | inhibition, %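 (tested at about 20 µM)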 | actives 0.13% (n = 97,000); in the data active = inhibition above about 34%, passing the limit was not always enough
# CYP2C19 act: cytochrome P450 2C19 (human) activation. recombinant CYP2C19, luciferin-H EGE luminescence; stronger effect = higher value; 0 = fully inhibited enzyme, 1 = untreated enzyme. P33261. 96,000 tested, under 10 active. activation factor at 5 µM;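 active = activation factor of at least 2 at 5 µM in the primary screen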
# CYP2C9 inhib: blocks human cytochrome P450 2C9; CYP2C9 Supersomes, luciferin-H conversion, luminescence; actives 20% (n = 96,000); P11712; inhibition, % at 5 µM; AID 777;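 active = blocking of liver enzyme CYP2C9 beyond about 50% at 5 µM, limit read from the data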
# Target sequence (P11712 whole entry, looked up): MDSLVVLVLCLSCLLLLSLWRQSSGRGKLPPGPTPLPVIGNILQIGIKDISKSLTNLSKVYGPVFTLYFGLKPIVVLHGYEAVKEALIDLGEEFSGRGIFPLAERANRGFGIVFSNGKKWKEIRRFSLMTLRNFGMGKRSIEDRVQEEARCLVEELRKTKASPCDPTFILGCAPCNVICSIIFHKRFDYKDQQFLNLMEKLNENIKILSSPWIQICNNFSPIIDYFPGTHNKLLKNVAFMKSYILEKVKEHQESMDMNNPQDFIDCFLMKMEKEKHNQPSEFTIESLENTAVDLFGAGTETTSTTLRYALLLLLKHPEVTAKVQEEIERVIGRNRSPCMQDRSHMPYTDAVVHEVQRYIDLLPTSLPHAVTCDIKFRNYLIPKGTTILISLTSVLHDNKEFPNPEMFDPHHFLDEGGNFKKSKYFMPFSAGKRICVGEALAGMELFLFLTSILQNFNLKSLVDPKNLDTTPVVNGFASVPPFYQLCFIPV
# CYP2C9 act: CYP2C9 (human) activation; P11712; recombinant CYP2C9, luciferin-H conversion, luminescence; stronger effect = higher value; factor 1 = untreated enzyme, 0 = blocked; activation factor at 5 µM; actives 1.4% (n = 96,000); AID 1024;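 active = activation factor of 2 or more for CYP2C9 at a 5 µM dose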
# A number is an active result; i = inactive; nt = no result shown.
SMILES,PLK1 kinase inh,CYP2C19 inh,Plk1 PBD FP,CYP2C19 act,CYP2C9 inhib,CYP2C9 act
COc1ccc(CNc2ccccc2SC)cc1OC,i,83,i,i,i,i
O=C(NCC1CCCO1)c1ccc(CS(=O)(=O)c2ccc(Cl)cc2)o1 (stereo not given),i,i,i,i,i,i
Cc1cc(Cl)c(S(=O)(=O)NCC2CCCO2)cc1OCC(=O)NC1CCCCC1 (stereo not given),i,i,i,i,i,i
Cc1nn(-c2ccccc2)c(C)c1C1C(C#N)=C(N)Oc2n[nH]c(C)c21 (stereo not given),i,nt,i,nt,nt,nt
Cc1nnc(SCC(=O)NCCN2C(=O)CSC2=O)s1,i,i,i,i,i,i
CCc1cc(-c2n[nH]c(=S)n2Cc2ccccc2)cs1,i,51,i,i,i,i
CCOc1ccc(-c2nc(CSCC(=O)NCc3ccco3)c(C)o2)cc1,nt,67.2,nt,i,75.9,i
COc1cc(NC(=O)c2ccc(COc3ccccc3Br)o2)cc(OC)c1OC,i,i,i,i,i,i
CC(C)Cc1nnc(NC(=O)c2ccc([N+](=O)[O-])cc2)s1,i,i,i,i,i,i
Cc1cc(/C=C2/SC(=S)N(c3cccc(C(F)(F)F)c3)C2=O)c(C)n1-c1cccnc1,i,nt,i,nt,nt,nt
COc1ccccc1C(=O)NC(CCSC)C(=O)OCC(=O)NC(=O)NCc1ccco1 (stereo not given),nt,i,nt,i,97,i
Cc1ccc(C2=NN(C(=S)Nc3ccccc3)C(c3ccco3)C2)cc1 (stereo not given),i,i,i,i,52,i
Cc1nn(-c2ccccc2)c(Cl)c1C1C(C#N)=C(N)OC2=C1C(=O)CC(C)(C)C2 (stereo not given),i,i,i,i,69,i
COc1ccc(OCc2cccc(C(=O)O)c2)cc1,nt,98,nt,i,97,i
Cc1c(NC(=O)c2cccc(NC(=O)c3ccco3)c2)cccc1C(=O)O,i,i,i,i,i,i
Cc1cc(C)nc(/N=C(\N)C2=C(O)CC(C)(C)CC2=O)n1,i,i,i,i,i,i
O=C(CSCc1ccccc1)N1CCN(c2cccc(C(F)(F)F)c2)CC1,i,86,i,i,93,i
CCN(C(=O)c1ccc(C(C)(C)C)cc1)c1nnc(Cn2nnc3ccccc32)s1,i,i,i,i,52,i
CC(=O)c1cc2c(cc1NC(=O)C1CC=CCC1C(=O)O)OCO2 (stereo not given),i,i,i,i,74,i
C(=N\Nc1nc2ccccc2s1)/c1cccs1,i,i,i,i,i,i
Cc1ccc(NC(=O)CSc2nccn2Cc2ccccc2)cc1C,i,i,i,i,i,2
Cc1cccc(NC(=O)CSc2nnc(-c3ccccc3)n2N)c1C,i,55,i,i,i,i
COC(=O)c1ccc(C2C(C#N)=C(N)Oc3cc(C)n(C)c(=O)c32)cc1 (stereo not given),i,i,i,i,i,i
CC1=C(OC(=O)c2ccc(Br)cc2)C(C)(C)C(c2ccccc2)OC1=O (stereo not given),i,98,i,i,97,i
Cc1ccc2c(c1)c1c(n2CC(O)CN2C(=O)CNC2=O)C(=O)CCC1 (stereo not given),i,i,i,i,i,i
SMILES,PLK1 kinase inh,CYP2C19 inh,Plk1 PBD FP,CYP2C19 act,CYP2C9 inhib,CYP2C9 act
O=C(CSc1nc2ccccc2c(=O)[nH]1)NCc1ccc(Cl)cc1,i,i,i,i,51,i
O=S(=O)(c1ccc(OCC(O)CN2CCN(c3ccccc3)CC2)cc1)N1CCOCC1 (stereo not given),i,64,i,i,i,i
OC1(c2ccc(F)cc2)CCN(Cc2ccccc2)C1 (stereo not given),i,84,i,i,i,i
O=C(N/C(=C\c1cccc([N+](=O)[O-])c1)C(=O)N1CCCCC1)c1cccs1,i,i,i,i,i,i
O=C(N/N=C/c1cc([N+](=O)[O-])ccc1Cl)c1ccc2nc[nH]c2c1,i,i,i,i,i,i
CCOc1cc(N2CCOCC2)c(OCC)cc1NC1=NCCCCC1,i,i,i,i,i,i
Cc1ccc(C2C(C#N)=C(N)Oc3c2c(=O)n(C)c(=O)n3C)cc1 (stereo not given),i,i,i,i,55.9,i
CCCC(=O)Nc1ccc(C(=O)/C=C/c2ccc(SC)cc2)cc1,i,50,i,i,73,i
COc1ccc(C(CC(=O)O)NS(=O)(=O)c2ccc(C)cc2)cc1OC (stereo not given),i,i,i,i,i,i
